Experimental data taken from PubChem BioAssay (EPA / NIEHS).
Results filed as inconclusive are left out. Active and inactive are the calls of the source. Rule for the calls: active = hit-call score of the fitted dose curve at least 0.9, where 1 is the maximum; inconclusive = response in the unintended direction; inactive = score below 0.9.

What was measured:
[1] = ATG_M_61_XSP1: Attagene TRANS-FACTORIAL Multi-Species (XSP1) HepG2 Assay for M61 Transcription Factor (Internal Marker) (AID 2283797)
Outline: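 HepG2 cells transiently transfected with multiplexed GAL4-driven reporter units, dosed 24 h with 3 nM 6-alpha-fluorotestosterone present. Reporter mRNA quantified by RT-PCR, 6-FAM labelling, HpaI digestion and capillary electrophoresis; internal-marker background control, gain of signal versus DMSO.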

[2] = molecular target: Peroxisome proliferator-activated receptor gamma (Homo sapiens) (UniProt P37231); test: ATG_hPPARg_XSP1: Attagene TRANS-FACTORIAL Multi-Species (XSP1) HepG2 Assay for human Peroxisome Proliferator-activated Receptor gamma (PPARg) (AID 2283800)
Peroxisome proliferator-activated receptor gamma (Homo sapiens), sequence (P37231 whole entry, looked up, the tested form may be a part): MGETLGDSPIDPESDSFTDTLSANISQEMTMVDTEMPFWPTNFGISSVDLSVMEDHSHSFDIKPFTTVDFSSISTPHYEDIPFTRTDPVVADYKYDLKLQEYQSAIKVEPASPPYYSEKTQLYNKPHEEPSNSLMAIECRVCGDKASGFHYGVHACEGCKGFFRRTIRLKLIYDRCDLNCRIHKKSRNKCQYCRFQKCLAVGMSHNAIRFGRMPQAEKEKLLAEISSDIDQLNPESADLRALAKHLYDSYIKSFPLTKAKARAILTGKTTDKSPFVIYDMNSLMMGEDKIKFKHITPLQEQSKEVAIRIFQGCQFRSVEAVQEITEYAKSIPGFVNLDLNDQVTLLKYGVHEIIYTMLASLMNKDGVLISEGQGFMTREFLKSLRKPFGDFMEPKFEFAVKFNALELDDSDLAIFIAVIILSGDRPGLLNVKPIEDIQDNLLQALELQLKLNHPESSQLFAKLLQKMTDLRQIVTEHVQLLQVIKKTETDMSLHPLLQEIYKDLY
Outline: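 HepG2 cells transiently transfected with GAL4-UAS reporter units carrying chimeric NR-Gal4 proteins; 3 nM 6-alpha-fluorotestosterone present. After 24 h dosing, reporter mRNA quantified by RT-PCR and capillary electrophoresis; gain of signal relative to DMSO.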

[3] = molecular target: Nuclear receptor subfamily 1 group I member 2 (Mus musculus) (UniProt O54915); test: ATG_mPXR_XSP1: Attagene TRANS-FACTORIAL Multi-Species (XSP1) HepG2 Assay for mouse Pregnane X Receptor (PXR) (AID 2283803)
Nuclear receptor subfamily 1 group I member 2 (Mus musculus), sequence (O54915 whole entry, looked up, the tested form may be a part): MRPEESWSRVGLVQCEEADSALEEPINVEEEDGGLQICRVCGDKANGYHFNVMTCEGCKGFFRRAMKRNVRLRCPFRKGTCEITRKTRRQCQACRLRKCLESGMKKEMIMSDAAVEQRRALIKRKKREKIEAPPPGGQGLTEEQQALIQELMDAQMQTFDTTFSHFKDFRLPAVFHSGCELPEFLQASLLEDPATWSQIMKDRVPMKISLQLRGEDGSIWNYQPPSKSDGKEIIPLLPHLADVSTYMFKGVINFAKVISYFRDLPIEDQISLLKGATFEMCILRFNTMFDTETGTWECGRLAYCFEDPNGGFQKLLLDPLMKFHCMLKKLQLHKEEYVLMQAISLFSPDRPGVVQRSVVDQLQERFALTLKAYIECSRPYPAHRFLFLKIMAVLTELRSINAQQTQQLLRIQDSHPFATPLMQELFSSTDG
Outline: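 Transiently transfected HepG2 cells expressing a receptor-Gal4 chimera drive a GAL4-UAS reporter; 3 nM 6-alpha-fluorotestosterone included. Reporter mRNA read 24 h post-dose by RT-PCR and capillary electrophoresis; gain of signal relative to DMSO.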

[4] = molecular target: human Thyroid hormone Receptor alpha (TRa), THRA (gene 7067) (UniProt P10827); test: ATG_hTRa_XSP1: Attagene TRANS-FACTORIAL Multi-Species (XSP1) HepG2 Assay for human Thyroid hormone Receptor alpha (TRa) (AID 2283805)
human Thyroid hormone Receptor alpha (TRa), THRA (gene 7067), sequence (P10827 whole entry, looked up, the tested form may be a part): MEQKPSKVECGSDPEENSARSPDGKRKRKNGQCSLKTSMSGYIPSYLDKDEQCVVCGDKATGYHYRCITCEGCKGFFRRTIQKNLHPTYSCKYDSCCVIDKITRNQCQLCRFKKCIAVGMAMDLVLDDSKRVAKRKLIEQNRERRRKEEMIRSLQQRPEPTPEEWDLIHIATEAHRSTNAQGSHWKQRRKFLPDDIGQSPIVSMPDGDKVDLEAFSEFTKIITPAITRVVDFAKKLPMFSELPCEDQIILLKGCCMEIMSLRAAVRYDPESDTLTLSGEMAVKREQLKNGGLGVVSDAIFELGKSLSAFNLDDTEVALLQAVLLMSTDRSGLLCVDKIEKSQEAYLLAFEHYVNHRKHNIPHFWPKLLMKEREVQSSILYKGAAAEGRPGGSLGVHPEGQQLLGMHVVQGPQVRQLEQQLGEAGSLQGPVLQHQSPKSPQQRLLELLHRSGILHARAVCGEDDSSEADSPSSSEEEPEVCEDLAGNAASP
Outline: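 HepG2 cells transiently transfected with GAL4-UAS reporter units expressing chimeric NR-Gal4 proteins, dosed 24 hours with 3 nM 6-alpha-fluorotestosterone present. Reporter mRNA measured by RT-PCR and capillary electrophoresis; gain of signal fitted versus DMSO.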

[5] = system: turtle Thyroid Hormone Receptor, alpha (TRa), gene 101949057; test: ATG_trTRa_XSP1: Attagene TRANS-FACTORIAL Multi-Species (XSP1) HepG2 Assay for turtle Thyroid Hormone Receptor, alpha (TRa) (AID 2283806)
Outline: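 HepG2 cells transiently transfected with GAL4-UAS reporter units and chimeric receptor-Gal4 constructs, with 3 nM 6-alpha-fluorotestosterone present. Reporter mRNA was quantified 24 h after dosing by RT-PCR, 6-FAM labelling and capillary electrophoresis; gain of signal versus DMSO.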

[6] = molecular target: zebrafish Thyroid Hormone Receptor alpha (TRa), thraa (gene 30670) (UniProt Q98867); test: ATG_zfTRa_XSP1: Attagene TRANS-FACTORIAL Multi-Species (XSP1) HepG2 Assay for zebrafish Thyroid Hormone Receptor alpha (TRa) (AID 2283807)
zebrafish Thyroid Hormone Receptor alpha (TRa), thraa (gene 30670), sequence (Q98867 whole entry, looked up, the tested form may be a part): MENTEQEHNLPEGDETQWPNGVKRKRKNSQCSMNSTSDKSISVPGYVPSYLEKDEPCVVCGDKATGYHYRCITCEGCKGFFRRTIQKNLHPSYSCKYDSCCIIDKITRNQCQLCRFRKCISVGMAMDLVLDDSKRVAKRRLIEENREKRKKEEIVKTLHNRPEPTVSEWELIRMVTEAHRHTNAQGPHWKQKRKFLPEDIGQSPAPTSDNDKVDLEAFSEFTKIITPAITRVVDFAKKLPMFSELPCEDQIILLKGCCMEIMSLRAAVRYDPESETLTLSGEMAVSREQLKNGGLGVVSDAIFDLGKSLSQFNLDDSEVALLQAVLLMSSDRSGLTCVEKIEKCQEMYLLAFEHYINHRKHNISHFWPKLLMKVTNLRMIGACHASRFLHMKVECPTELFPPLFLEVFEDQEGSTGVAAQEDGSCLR
Outline: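 HepG2 cells transiently transfected with GAL4-UAS reporter units including a zebrafish TRa–Gal4 chimera, dosed 24 h with 3 nM 6-alpha-fluorotestosterone present. Reporter mRNA quantified by RT-PCR and capillary electrophoresis; gain versus DMSO.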

[7] = molecular target: human Thyroid hormone Receptor beta (TRb), THRB (gene 7068) (UniProt P10828); test: ATG_hTRb_XSP1: Attagene TRANS-FACTORIAL Multi-Species (XSP1) HepG2 Assay for human Thyroid hormone Receptor beta (TRb) (AID 2283808)
human Thyroid hormone Receptor beta (TRb), THRB (gene 7068), sequence (P10828 whole entry, looked up, the tested form may be a part): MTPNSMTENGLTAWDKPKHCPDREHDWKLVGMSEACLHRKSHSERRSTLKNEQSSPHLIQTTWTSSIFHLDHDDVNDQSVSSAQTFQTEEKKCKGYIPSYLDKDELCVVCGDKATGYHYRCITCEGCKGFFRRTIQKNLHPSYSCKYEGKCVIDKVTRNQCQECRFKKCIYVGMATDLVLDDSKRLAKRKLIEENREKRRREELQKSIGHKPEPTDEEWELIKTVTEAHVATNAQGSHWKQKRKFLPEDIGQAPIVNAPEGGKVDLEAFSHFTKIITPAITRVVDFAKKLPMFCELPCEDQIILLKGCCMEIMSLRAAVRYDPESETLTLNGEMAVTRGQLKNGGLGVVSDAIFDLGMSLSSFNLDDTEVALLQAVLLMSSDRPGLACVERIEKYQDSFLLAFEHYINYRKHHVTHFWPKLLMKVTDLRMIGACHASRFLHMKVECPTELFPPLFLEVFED
Outline: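 HepG2 cells transiently transfected with reporter units driving GAL4-UAS reporters for chimeric NR-Gal4 proteins; 24 h chemical exposure with 3 nM 6-alpha-fluorotestosterone present. Reporter mRNA quantified by RT-PCR and capillary electrophoresis, gain of signal versus DMSO.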

[8] = molecular target: zebrafish Thyroid Hormone Receptor beta (TRb), thrb (gene 30607) (UniProt Q9PVE4); test: ATG_zfTRb_XSP1: Attagene TRANS-FACTORIAL Multi-Species (XSP1) HepG2 Assay for zebrafish Thyroid Hormone Receptor beta (TRb) (AID 2283809)
zebrafish Thyroid Hormone Receptor beta (TRb), thrb (gene 30607), sequence (Q9PVE4 whole entry, looked up, the tested form may be a part): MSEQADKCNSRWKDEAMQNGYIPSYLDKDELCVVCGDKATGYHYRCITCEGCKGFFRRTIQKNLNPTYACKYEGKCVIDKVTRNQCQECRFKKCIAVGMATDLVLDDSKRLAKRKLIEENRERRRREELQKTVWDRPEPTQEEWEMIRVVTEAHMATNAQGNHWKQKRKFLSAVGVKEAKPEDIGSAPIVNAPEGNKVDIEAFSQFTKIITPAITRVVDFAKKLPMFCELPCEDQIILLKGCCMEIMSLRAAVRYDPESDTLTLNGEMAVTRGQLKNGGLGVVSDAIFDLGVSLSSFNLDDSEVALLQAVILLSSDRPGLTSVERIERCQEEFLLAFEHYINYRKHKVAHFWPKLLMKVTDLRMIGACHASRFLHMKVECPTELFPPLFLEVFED
Outline: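 HepG2 cells transiently transfected with multiplexed GAL4-UAS reporter units expressing chimeric zebrafish TRb–Gal4. Dosed 24 h with 3 nM 6-alpha-fluorotestosterone present; reporter mRNA measured by RT-PCR, HpaI digestion and capillary electrophoresis; gain of signal versus DMSO.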

[9] = ATG_XTT_Cytotoxicity_XSP1: Cytotoxicity Assessment in the Attagene TRANS-FACTORIAL Multi-Species (XSP1) HepG2 Assay (AID 2283810)
Outline: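 XTT viability readout taken at 24 hours post-dosing in HepG2 liver cells co-treated with 3 nM 6-alpha-fluorotestosterone. Signal loss relative to DMSO controls reflects cytotoxicity.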

[10] = ATG_M_06_XSP2: Attagene TRANS-FACTORIAL Multi-Species (XSP2) HepG2 Assay for M06 Transcription Factor (Internal Marker) (AID 2283811);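 note: hits are increases in signal above the DMSO baseline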
Outline: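 HepG2, multiplexed reporter transfection; 24 h dosing; AR stimulated with 3 nM 6-alpha-fluorotestosterone + 1.5 nM norgestrel; RNA → RT-PCR → 6-FAM primer extension → HpaI → CE. Positive direction vs DMSO.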

[11] = system: turtle Estrogen Receptor (ERa), gene 101933533; test: ATG_trERa_XSP2: Attagene TRANS-FACTORIAL Multi-Species (XSP2) HepG2 Assay for turtle Estrogen Receptor (ERa) (AID 2283812);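 note: human HepG2 liver cells transiently expressing turtle ERa-Gal4 chimeric receptor; actives raise reporter signal above DMSO so AC50 reflects agonist activity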
Outline: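 HepG2 cells transiently transfected with GAL4-UAS reporter units expressing turtle ERa-Gal4 chimera. Reporter mRNA measured after 24 h dosing by RT-PCR, fluorescent labelling and capillary electrophoresis; gain of signal fitted versus DMSO.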

[12] = molecular target: Estrogen receptor beta (Homo sapiens) (UniProt Q92731); test: ATG_hERb_XSP2: Attagene TRANS-FACTORIAL Multi-Species (XSP2) HepG2 Assay for human Estrogen Receptor (ERb) (AID 2283813);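 note: actives raise reporter mRNA above DMSO so AC50 reflects agonist induction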
Estrogen receptor beta (Homo sapiens), sequence (Q92731 whole entry, looked up, the tested form may be a part): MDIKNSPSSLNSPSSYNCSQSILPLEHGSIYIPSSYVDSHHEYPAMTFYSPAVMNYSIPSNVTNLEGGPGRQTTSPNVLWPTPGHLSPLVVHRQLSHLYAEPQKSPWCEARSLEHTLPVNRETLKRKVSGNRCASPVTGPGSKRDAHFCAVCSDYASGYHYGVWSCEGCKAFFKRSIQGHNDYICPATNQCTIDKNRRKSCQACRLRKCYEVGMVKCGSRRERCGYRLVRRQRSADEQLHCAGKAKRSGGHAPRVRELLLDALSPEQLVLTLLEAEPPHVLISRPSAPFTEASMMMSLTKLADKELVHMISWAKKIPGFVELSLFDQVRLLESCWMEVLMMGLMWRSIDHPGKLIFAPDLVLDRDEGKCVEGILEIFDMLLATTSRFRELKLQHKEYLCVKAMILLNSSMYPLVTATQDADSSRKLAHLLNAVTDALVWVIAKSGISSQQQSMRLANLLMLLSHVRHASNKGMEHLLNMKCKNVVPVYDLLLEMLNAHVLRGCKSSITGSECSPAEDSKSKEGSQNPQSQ
Outline: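 HepG2 cells transiently transfected with GAL4-UAS reporter units and chimeric human ERb-Gal4, 24 h exposure. Reporter mRNA quantified by RT-PCR with FAM labelling, HpaI digestion and capillary electrophoresis; gain of signal versus DMSO.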

[13] = molecular target: GAL4 Transcription Factor (Internal Marker), GAL4 (gene 855828) (UniProt P04386); test: ATG_GAL4_XSP2: Attagene TRANS-FACTORIAL Multi-Species (XSP2) HepG2 Assay for GAL4 Transcription Factor (Internal Marker) (AID 2283814);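 note: GAL4 reporter mRNA background control in MRTU transfected cells not a receptor target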
GAL4 Transcription Factor (Internal Marker), GAL4 (gene 855828), sequence (P04386 whole entry, looked up, the tested form may be a part): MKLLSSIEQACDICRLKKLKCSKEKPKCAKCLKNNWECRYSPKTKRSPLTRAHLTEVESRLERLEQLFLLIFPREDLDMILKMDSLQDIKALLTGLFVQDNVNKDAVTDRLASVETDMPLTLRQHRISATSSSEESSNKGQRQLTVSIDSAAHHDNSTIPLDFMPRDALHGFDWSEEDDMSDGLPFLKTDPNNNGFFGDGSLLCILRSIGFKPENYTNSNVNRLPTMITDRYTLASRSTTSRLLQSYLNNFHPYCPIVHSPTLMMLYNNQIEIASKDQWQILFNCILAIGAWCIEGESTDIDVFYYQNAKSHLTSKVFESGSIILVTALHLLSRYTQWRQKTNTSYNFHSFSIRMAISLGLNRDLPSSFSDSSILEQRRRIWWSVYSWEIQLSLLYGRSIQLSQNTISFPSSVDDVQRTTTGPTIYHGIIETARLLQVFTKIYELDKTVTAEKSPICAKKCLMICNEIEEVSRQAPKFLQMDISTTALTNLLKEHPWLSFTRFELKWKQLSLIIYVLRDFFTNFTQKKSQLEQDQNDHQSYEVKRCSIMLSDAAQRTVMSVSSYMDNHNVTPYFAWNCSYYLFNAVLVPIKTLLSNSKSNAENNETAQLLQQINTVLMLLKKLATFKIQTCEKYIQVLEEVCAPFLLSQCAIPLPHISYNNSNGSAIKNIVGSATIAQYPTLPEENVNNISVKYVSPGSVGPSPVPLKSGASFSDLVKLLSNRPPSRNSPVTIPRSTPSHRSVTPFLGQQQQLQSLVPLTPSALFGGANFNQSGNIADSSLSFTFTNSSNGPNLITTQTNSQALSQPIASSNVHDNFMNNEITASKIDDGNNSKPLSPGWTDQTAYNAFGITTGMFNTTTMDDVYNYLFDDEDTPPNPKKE
Outline: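 HepG2 cells transiently transfected with GAL4-UAS reporter units, stimulated with 3 nM 6-alpha-fluorotestosterone plus 1.5 nM norgestrel, dosed 24 h. Reporter mRNA by RT-PCR/capillary electrophoresis; gain-of-signal fit versus DMSO, background control.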

[14] = molecular target: chicken Estrogen Receptor (ERa), ESR1 (gene 396099) (UniProt P06212); test: ATG_chERa_XSP2: Attagene TRANS-FACTORIAL Multi-Species (XSP2) HepG2 Assay for chicken Estrogen Receptor (ERa) (AID 2283817);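 note: actives raise reporter signal above DMSO so AC50 reflects ER activation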
chicken Estrogen Receptor (ERa), ESR1 (gene 396099), sequence (P06212 whole entry, looked up, the tested form may be a part): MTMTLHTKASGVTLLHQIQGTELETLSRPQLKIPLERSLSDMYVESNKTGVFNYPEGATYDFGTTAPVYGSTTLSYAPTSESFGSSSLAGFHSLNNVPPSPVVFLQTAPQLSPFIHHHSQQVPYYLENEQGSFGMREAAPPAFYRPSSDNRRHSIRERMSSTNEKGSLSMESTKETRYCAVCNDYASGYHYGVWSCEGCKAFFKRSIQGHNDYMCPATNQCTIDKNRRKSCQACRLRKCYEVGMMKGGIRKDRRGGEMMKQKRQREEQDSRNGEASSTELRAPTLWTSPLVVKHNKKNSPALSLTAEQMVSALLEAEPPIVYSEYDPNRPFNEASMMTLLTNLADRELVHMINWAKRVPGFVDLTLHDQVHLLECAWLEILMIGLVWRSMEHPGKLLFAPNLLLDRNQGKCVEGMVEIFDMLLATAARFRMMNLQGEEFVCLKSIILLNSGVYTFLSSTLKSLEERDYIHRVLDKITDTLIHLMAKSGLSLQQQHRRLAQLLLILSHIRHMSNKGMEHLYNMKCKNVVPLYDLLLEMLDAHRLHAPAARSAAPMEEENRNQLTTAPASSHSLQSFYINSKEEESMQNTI
Outline: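 Transient MRTU transfection of HepG2 → 24 h chemical dosing → TriZol RNA, oligo(dT) RT → PCR, 6-FAM primer extension, HpaI digest → CE quantitation of chicken ERa-Gal4-driven reporter mRNA. Positive direction vs DMSO.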

[15] = system: zebrafish Estrogen Receptor (ER2a), gene 317734; test: ATG_zfER2a_XSP2: Attagene TRANS-FACTORIAL Multi-Species (XSP2) HepG2 Assay for zebrafish Estrogen Receptor (ER2a) (AID 2283818);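 note: hits raise reporter mRNA so AC50 reflects activation of zebrafish ER2a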
Outline: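 HepG2 cells transiently transfected with GAL4-UAS reporter units and chimeric zebrafish ER2a-Gal4, exposed 24 h; medium contains 3 nM 6-alpha-fluorotestosterone and 1.5 nM norgestrel. Reporter mRNA quantified by RT-PCR, HpaI digestion, capillary electrophoresis; gain versus DMSO.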

[16] = system: frog Estrogen Receptor (ER), gene 398734; test: ATG_frER1_XSP2: Attagene TRANS-FACTORIAL Multi-Species (XSP2) HepG2 Assay for frog Estrogen Receptor (ER) (AID 2283821);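 note: hits raise reporter mRNA above DMSO baseline so potency means agonist or activator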
Outline: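 Steps: transfect HepG2 with multiple reporter transcription units; treat with chemical for 24 h; isolate RNA, reverse-transcribe, PCR-amplify, label with 6-FAM, digest with HpaI; resolve fragments by capillary electrophoresis. Signal is scored against DMSO.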

[17] = system: zebrafish Estrogen Receptor (ER2b), gene 317733; test: ATG_zfER2b_XSP2: Attagene TRANS-FACTORIAL Multi-Species (XSP2) HepG2 Assay for zebrafish Estrogen Receptor (ER2b) (AID 2283823);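 note: fitted upward as reporter gain over DMSO so potency reflects activation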
Outline: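 Cells used were HepG2, transiently transfected with chimeric nuclear receptor-Gal4 reporter units. After 24 h of chemical treatment, reporter transcripts were amplified by RT-PCR, labelled and sized by capillary electrophoresis, with induction analysed relative to DMSO.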

[18] = system: frog Estrogen Receptor (ER2), gene 100174814; test: ATG_frER2_XSP2: Attagene TRANS-FACTORIAL Multi-Species (XSP2) HepG2 Assay for frog Estrogen Receptor (ER2) (AID 2283828)
Outline: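 Multiplexed transactivation in HepG2: frog estrogen receptor fused to Gal4 drives a UAS reporter. Signal is reporter mRNA after 24 h treatment.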

[19] = molecular target: Peroxisome proliferator-activated receptor gamma (Homo sapiens) (UniProt P37231); test: ATG_hPPARg_XSP2: Attagene TRANS-FACTORIAL Multi-Species (XSP2) HepG2 Assay for human Peroxisome Proliferator-activated Receptor gamma (PPARg) (AID 2283829);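 note: actives raise reporter mRNA above DMSO so AC50 reflects PPARg activation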
Outline: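 After transfecting HepG2 with GAL4-UAS reporter constructs, cells are dosed for 24 h; total RNA is reverse-transcribed, PCR-amplified, FAM-labeled, HpaI-digested and resolved by capillary electrophoresis. Activity is measured as mRNA induction relative to DMSO.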

[20] = molecular target: Nuclear receptor subfamily 1 group I member 2 (Mus musculus) (UniProt O54915); test: ATG_mPXR_XSP2: Attagene TRANS-FACTORIAL Multi-Species (XSP1) HepG2 Assay for mouse Pregnane X Receptor (PXR) (AID 2283831)
Outline: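 Reporter transcripts were quantified by RT-PCR, FAM primer extension, HpaI digestion and capillary electrophoresis after 24 h of chemical exposure in transiently transfected HepG2 cells carrying chimeric receptor-GAL4 constructs; DMSO served as baseline.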

Measured: AC50

C[C@]12CC[C@@H]3c4ccc(O)cc4CC[C@H]3[C@@H]1C[C@@H](O)[C@@H]2O
inactive: [1] | [2] | [3] | [4] | [5] | [6] | [7] | [8] | [9] | [10] | [13] | [16] | [18] | [19] | [20]
active: [11] 30.6 nM | [12] 10.2 nM | [14] 72.5 nM | [15] 100 nM | [17] 30.8 nM
